{"source": "ChEMBL document CHEMBL3988442", "about": "“University of Dundee, Small-Polar-MMV Screening Library” (2021)", "key": {"[1]": {"biological_target": "T1, Methionyl-tRNA synthetase, putative (Leishmania donovani (strain BPK282A1)) (UniProt E9BF75)", "T1 sequence (whole entry)": "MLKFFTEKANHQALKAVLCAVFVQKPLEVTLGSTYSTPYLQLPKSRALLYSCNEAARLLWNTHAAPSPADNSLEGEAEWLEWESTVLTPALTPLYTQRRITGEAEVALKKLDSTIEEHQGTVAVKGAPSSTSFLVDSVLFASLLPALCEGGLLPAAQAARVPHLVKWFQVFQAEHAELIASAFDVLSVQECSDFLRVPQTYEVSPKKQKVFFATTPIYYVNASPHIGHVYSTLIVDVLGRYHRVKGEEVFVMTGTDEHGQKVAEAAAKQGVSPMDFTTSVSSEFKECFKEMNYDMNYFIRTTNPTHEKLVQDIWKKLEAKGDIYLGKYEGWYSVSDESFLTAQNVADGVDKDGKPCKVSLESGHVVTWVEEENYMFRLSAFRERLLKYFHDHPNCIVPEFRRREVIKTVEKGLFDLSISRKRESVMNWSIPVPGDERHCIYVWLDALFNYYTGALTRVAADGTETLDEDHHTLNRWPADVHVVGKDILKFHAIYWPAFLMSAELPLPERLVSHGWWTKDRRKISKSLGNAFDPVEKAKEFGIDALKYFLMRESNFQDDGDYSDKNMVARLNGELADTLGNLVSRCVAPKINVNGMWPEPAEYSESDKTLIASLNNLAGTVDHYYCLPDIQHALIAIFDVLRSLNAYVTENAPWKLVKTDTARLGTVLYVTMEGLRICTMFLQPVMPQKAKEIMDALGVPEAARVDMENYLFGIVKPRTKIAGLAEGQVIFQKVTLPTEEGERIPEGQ", "experiment": "Leishmania donovani Methionine tRNA synthetase (LdMetRS):v7. Dose response assay", "type": "functional", "set-up": "conc 80 nM, time 150 minutes"}, "[2]": {"biological_target": "AMP-activated protein kinase, AMPK (Homo sapiens) (UniProt P54646+O43741+P54619+Q9UGJ0+Q9Y478+Q13131+Q9UGI9)", "experiment": "AMP-dependent Kinase enzyme assay. An in vitro enzyme assay that detects ADP turnover that is directly proportional to AMPK activity. This uses naive AMPK that is activated during the assay with MK-8722", "type": "functional", "set-up": "scale not given: direction of the effect not stated beside the values", "conditions": "30 µM"}}}
{"smiles": "CCN(CC)c1ccc2ccc(C(=O)N3CCCCO3)cn12", "values": [{"measurement": "PXC50", "setting": "[1]; BOTTOM -0.620934572, HILLSLOPE 1.091774088, MAX_EFFECT 59.15492958, TOP 100.0", "result": 4.06}, {"measurement": "PXC50", "setting": "[1]; BOTTOM -3.857934484, HILLSLOPE 1.704145188, MAX_EFFECT 56.25, TOP 100.0", "result": 4.39}, {"measurement": "PXC50", "setting": "[1]; MAX_EFFECT 43.85964912", "result": "< 4"}, {"measurement": "PXC50", "setting": "[1]; MAX_EFFECT 47.96296296", "result": "< 4"}]}
{"smiles": "Cn1ncc2c(NC3CCOCC3)nc(Nc3ccc(F)c(F)c3)nc21", "values": [{"measurement": "PXC50", "setting": "[1]; BOTTOM 5.374646893, HILLSLOPE 1.78968519, MAX_EFFECT 52.27272727, TOP 55.59803221", "result": 4.65}, {"measurement": "PXC50", "setting": "[1]; BOTTOM 9.100238565, HILLSLOPE 1.237667708, MAX_EFFECT 69.82591876, TOP 73.93326352", "result": 5.4}, {"measurement": "PXC50", "setting": "[1]; MAX_EFFECT 40.52863436", "result": "< 4"}]}
{"smiles": "CN(c1ncnc2ccccc12)C1CCCN(c2cccnn2)C1", "note": "(stereo not drawn)", "values": [{"measurement": "PXC50", "setting": "[1]; BOTTOM 0.59496429, HILLSLOPE 1.142527095, MAX_EFFECT 61.72248804, TOP 100.0", "result": 4.15}, {"measurement": "PXC50", "setting": "[1]; BOTTOM 4.775047561, HILLSLOPE 1.968197794, MAX_EFFECT 73.89635317, TOP 73.89635317", "result": 4.48}, {"measurement": "PXC50", "setting": "[1]; BOTTOM 7.086189247, HILLSLOPE 1.125976509, MAX_EFFECT 60.07005254, TOP 100.0", "result": 4.1}, {"measurement": "PXC50", "setting": "[1]; BOTTOM 8.519162934, HILLSLOPE 1.512392504, MAX_EFFECT 75.36231884, TOP 100.0", "result": 4.28}, {"measurement": "PXC50", "setting": "[1]; BOTTOM -1.496045735, HILLSLOPE 1.12468747, MAX_EFFECT 69.3877551, TOP 100.0", "result": 4.34}]}
{"smiles": "COc1ccccc1C(=O)NC(c1ccccn1)[C@H]1CC[C@H](CN)CC1", "note": "(stereo partly drawn)", "values": [{"measurement": "PXC50", "setting": "[1]; BOTTOM -1.193557467, HILLSLOPE 1.40396169, MAX_EFFECT 57.36568458, TOP 100.0", "result": 4.08}, {"measurement": "PXC50", "setting": "[1]; BOTTOM -5.444679276, HILLSLOPE 1.669546179, MAX_EFFECT 75.83892617, TOP 100.0", "result": 4.3}, {"measurement": "PXC50", "setting": "[1]; BOTTOM -12.31313032, HILLSLOPE 1.366255023, MAX_EFFECT 79.86111111, TOP 100.0", "result": 4.41}, {"measurement": "PXC50", "setting": "[1]; MAX_EFFECT 0.790513834", "result": "< 4"}, {"measurement": "PXC50", "setting": "[1]; MAX_EFFECT 6.349206349", "result": "< 4"}]}
{"smiles": "CC1CCN(c2ccc(C(=O)N3CCCC3c3ccc[nH]3)cn2)CC1", "note": "(stereo not drawn)", "values": [{"measurement": "PXC50", "setting": "[1]; BOTTOM 1.515439463, HILLSLOPE 1.666598775, MAX_EFFECT 83.87715931, TOP 100.0", "result": 4.46}, {"measurement": "PXC50", "setting": "[1]; BOTTOM -1.123012713, HILLSLOPE 2.407877124, MAX_EFFECT 92.83154122, TOP 98.62534766", "result": 4.49}, {"measurement": "PXC50", "setting": "[1]; BOTTOM -1.142129641, HILLSLOPE 1.640897748, MAX_EFFECT 81.18022329, TOP 100.0", "result": 4.4}, {"measurement": "PXC50", "setting": "[1]; BOTTOM -13.95110743, HILLSLOPE 2.091757253, MAX_EFFECT 73.91304348, TOP 74.65708324", "result": 4.71}, {"measurement": "PXC50", "setting": "[1]; BOTTOM -19.81350398, HILLSLOPE 1.3052719, MAX_EFFECT 84.15841584, TOP 92.57854766", "result": 4.84}, {"measurement": "Percent Effect", "setting": "[2]", "result": -6.21, "unit": "%"}]}
